TDP43 rescue: TDP-43 toxicity inhibition in yeast; TDP-43 expressing yeast growth rescue, BacTiter-Glo, 24 h; Potency, µM (series often up to 46.1 µM), for inactives: at the top dose growth rescue (activation), most hits filed as activators; 410,000 tested, 1.8% active; note: % of control where 0% means no effect; nearly all actives have a fitted effect of over 50% in size
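Cell-based yeast growth screen: TDP-43 expression induced in galactose, inoculum OD600=0.02 after raffinose pregrowth to mid-log. Read-out BacTiter-Glo luminescence at 24 hr, 30 deg C; inhibition of toxicity seen as signal increase.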
Abeta rescue: restores growth of yeast expressing A-beta42 peptide | yeast expressing A-beta42, growth rescue, OD600, 48 h; response scale: 0% DMSO, 100% iron-clioquinol control | Potency, µM (titrated, usually from 46.1 µM), hits mostly activators | 410,000 tested, 0.063% active; note: nearly all actives have a fitted effect of over 55% in size
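Yeast growth medium received pinned compounds, then yeast cells expressing toxic A-beta were added; plates incubated at 30 C for 48 hr. Growth read as absorbance at 600 nm, normalized to DMSO and equimolar FeCl3 plus clioquinol controls.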
aSyn rescue: rescues yeast growth from alpha-synuclein toxicity; Yeast expressing alpha-synuclein, growth rescue, BacTiter-Glo, 24 h; Potency, µM (doses to about 46.1 µM), inactives show at the top dose growth rescue (activation), usual class: activators; 370,000 tested, 0.14% active; note: % of control where 0% means no effect; nearly all actives have a fitted effect of over 65% in size
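Readout is rescue of growth in alpha-synuclein-expressing yeast, so inhibitors of toxicity appear as activators. Growth after 24 hr at 30 deg C in galactose medium is quantified by luminescence.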
FUS suppressor: suppressors of FUS proteinopathy in yeast | S. cerevisiae FUS-expressing, growth rescue, OD600, 24 h | Potency, µM (doses to about 76.6 µM), usual class: activators | 390,000 tested, 0.24% active | AID 1347120;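 note: plate controls were DMSO vehicle for no effect and reference control for full effect; nearly all actives have a fitted effect of over 55% in size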
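Galactose (2%) drives FUS expression in yeast precultured in raffinose; seeding density OD 0.005. Test compounds incubated 24hr at 30C and 99% humidity before absorbance at 600 nm was measured.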
An asterisk follows results filed as active; i = inactive; ? = inconclusive; / = not tested or not shown; [ ] = dose if it differs, or a comment. This is a sample that favours compounds with a hit; in the whole collection about 2.1% have one here. Calls come from the whole dose curve; as a rule, active = well fitted curve in the direction sought with a large enough effect; inconclusive = small, poorly fitted or top-dose-only effect, or another doubt; inactive = no such curve, though single readings can be large; an effect the other way counts as inactive or inconclusive. Potency is the fitted concentration of half-maximal effect.

SMILES | TDP43 rescue | Abeta rescue | aSyn rescue | FUS suppressor
O/N=C(/C[n+]1cccc(Br)c1)c1ccc2ccccc2c1 | / | / | 0% | /
CCn1c(C)c(C)c2cc(C(=O)Nc3cccc(Cl)c3)ccc21 | -14% | i | 11% | i
Cc1ccc(O)c(-c2n[nH]c3c2C(c2ccccc2F)N(Cc2ccco2)C3=O)c1 (configuration not stated) | 16% | i | / | i
O=C(CSc1nc2ccc(Nc3nc(N4CCCC4)nc(N4CCCC4)n3)cc2s1)NCc1ccco1 | 20µM* | i | -1% | i
CCc1ccccc1NC(=O)CSc1ncc(S(=O)(=O)c2ccccc2)c(=O)[nH]1 | 7% | i | 4µM* | i
COc1cc(C#Cc2c(-c3cncn3C)n(C)c3ccc(-c4cnc(OC)nc4)cc23)cc(OC)c1 | 11µM* | i | 14% | i
O=C(NCCc1ccccc1)c1cnc2sc(N3CCOCC3)nn2c1=O | -8% | i | / | i
Cc1nnc2sc(-c3csc4c3CCCC4)nn12 | 13µM* | i | -3% | ?
CC(C)(C)c1ccc(C(=O)NCCc2csc(-c3ccc(Cl)cc3)n2)cc1 | 17% | i | / | i
CC(=O)c1ccc(NC(=O)c2nc(-c3ccccc3)n(-c3ccccc3Cl)n2)cc1 | 14µM* | i | / | ?
COc1ccc(-c2nc3ccccc3n3c(-c4cccc(C)c4)c4c(=O)n(C)c(=O)n(C)c4c23)cc1OC | ? | i | / | ?
CN(Cc1ccc(F)cc1)S(=O)(=O)c1nnc(NC(=O)c2ccccc2Cl)s1 | 19% | i | / | i
COc1ccc(CCNS(=O)(=O)c2c(C)n[nH]c2C)cc1 | / | / | / | i
CCCCOc1ccc(C(N)=O)cc1 | / | / | 3% | /
COc1ccc(NC(=O)C2(C)CCN2C(=O)c2ccccc2CCc2ccccc2)cc1OC (configuration not stated) | 18µM* | i | 12% | ?
Cc1ccc(-c2ccc(CCC(=O)O)n2-c2cccc(C)c2C)cc1 | -91% | i | / | ?
O=C(CCc1nc2cccnc2n1-c1ccccc1)Nc1ccc(Cl)c(Cl)c1 | 14% | i | / | i
CCc1ccccc1Nc1cc(C(=O)NCc2ccc(C)cc2)c2ccccc2n1 | 25% | i | / | i
O=C(NCCc1csc(-c2ccc(C(F)(F)F)cc2)n1)c1ccccc1Cl | ? | i | / | i
COc1ccc(OC)c(S(=O)(=O)n2nnc3ccccc32)c1 | ? | i | -13% | /
CCNS(=O)(=O)c1ccc(Br)c(OC)c1 | -7% | i | 7% | i
C/C(=N\NC(=S)NCC(C)(C)C)c1cc(F)cc(F)c1O | 13µM* | ? | 8% | i
Cc1cccc(-c2nc3ccccc3n2Cc2ccccc2)c1 | 11µM* | i | / | i
CCc1ccccc1NC(=O)c1cc(C)nn1-c1ccccc1 | / | / | / | i
CC1CC(C)(C)N(C(=O)NC2CCCCC2)c2ccccc21 (configuration not stated) | 14µM* | i | -8% | /
SMILES | TDP43 rescue | Abeta rescue | aSyn rescue | FUS suppressor
CCCCCCCCOc1ccc(C(=O)O)cc1 | 15% | i | 6% | i
O=[N+]([O-])c1ccc(Sc2cccc[n+]2[O-])c2nonc12 | ? | i | 0.56µM* | i
O=[N+]([O-])c1nn(-c2ccc(Cl)cc2)n(O)c1=NCc1cccnc1 | 13µM* | i | 1% | /
Cc1ccc(C)c(-c2ccc(=O)n(Cc3cccc(Br)c3)n2)c1 | 24% | i | 14% | i
CCOC(=O)c1ccc(N=Cc2nc(-c3ccccc3)oc2OC(C)=O)cc1 | 16µM* | i | 20% | i
CCOc1ccccc1NC(=O)CSc1nc2ccccc2nc1Cc1ccc(C)cc1 | 25µM* | i | / | i
CCNc1cc2c(cc1O)CCC1C2CCC2(C)C(O)CCC12 (configuration not stated) | ? | i | 14% | /
O=C(NNC(=S)NC(=O)c1ccccc1)c1cccnc1 | 5% | i | -11% | i
COc1ccc(-c2ccc(C(=O)NCC(C)C)c3occc23)c(C)c1 | 25µM* | i | 2% | i
Cc1ccccc1OCc1nc2ccccc2n1C | 18µM* | i | -16% | i
COc1ccccc1/C=C/c1cncc(/C=C/c2ccccc2OC)c1 | / | / | 29% | /
N/C(=N\OC(=O)c1cccc2ccccc12)c1ccc(Br)cc1 | ? | i | -49% | i
COc1ccc2c(c1)c(=O)oc1cc(OCC(=O)NC3CCCCC3)ccc12 | 16µM* | ? | 0% | i
Cc1cc(C)nc(N(C#N)Cc2cccc(Cl)c2)n1 | ? | i | 13% | i
Cc1nc(Oc2ccccc2)c2oc3ccccc3c2n1 | ? | i | 3% | i
O=C(Nc1nc(-c2ccco2)cs1)c1ccccc1 | 13µM* | i | -51% | i
CCc1ccccc1NC(=O)c1ccc(Cn2nc(N3CCN(c4ccccc4)CC3)ccc2=O)o1 | ? | i | / | ?
O=C(CSc1ccc(-c2ccc(F)cc2)nn1)N1CCCc2ccccc21 | 22µM* | i | 4% | i
Cc1cccc(Nc2nnc(-c3ccc(C)c(S(=O)(=O)N4CCN(C)CC4)c3)c3ccccc23)c1 | 12% | i | / | i
c1ccc(-c2csc(-n3cnnn3)n2)cc1 | 11µM* | i | 1% | i
CC(C)Cc1cc(C(=O)N2CCN(c3ccc(F)cc3)CC2)no1 | 22µM* | i | 8% | i
O=C(NCC(c1cccnc1)N1CCc2ccccc21)C(=O)Nc1ccccc1F (configuration not stated) | 17% | i | / | i
C/C(=N\OC(=O)C1CC1)C1CC1c1ccc(F)cc1 (configuration not stated) | ? | i | -16% | i
Nc1[nH]c(C(=O)c2ccccc2)c(-c2ccc(Cl)cc2Cl)c1C(=O)c1cccs1 | / | / | / | i
COc1ccc(C2=CC(=O)C[C@H](c3ccc(F)cc3)C2)cc1OC | 22µM* | i | 0% | i
Clc1ccc(SCc2csc(N3CCOCC3)n2)cc1 | 23% | i | 3% | i
CC(NC(=O)OCc1ccccc1)C(=O)Oc1cc2oc(=O)cc(-c3ccccc3)c2cc1Cl (configuration not stated) | 6.3µM* | i | 3% | i
Cn1c(N2CCOCC2)nc2c1c(=O)n(Cc1ccc(Cl)cc1)c(=O)n2C | 19% | i | 1% | i

Bioassay records deposited in PubChem BioAssay by National Center for Advancing Translational Sciences (NCATS).
